# Keap1 Nrf2 FP: disrupts human Keap1 binding to Nrf2 peptide. Keap1 Kelch-Nrf2 peptide fluorescence polarization, 1536-well. inhibition, % at 9.4 µM. 340,000 compounds, 0.15% hits. AID 504523; in the data active means inhibition above about 12%; inconclusive means no clear call, values can overlap the other calls; inactive means below about 7.3%;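 further: human Keap1 Kelch domain with fluorescein labeled Nrf2 9mer peptide probe; higher means more block of Keap1 binding to Nrf2 peptide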
# Glyco luc inh: blocks N-linked glycosylation in D54 reporter cells. D54 ERlucT glycosylation luciferase reporter, 24 h; percent of 100 nM tunicamycin response. reporter increase, % at 12.5 µM. 360,000 compounds, 0.23% hits. AID 588692;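 active means mean luciferase reporter signal, scaled so untreated is 0 and the glycosylation-blocking control 100, at or above a set limit in every replicate; inconclusive means mean reaches the limit but not every replicate does; inactive means mean below the limit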;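 further: luciferase carries N-glycosylation sites so blocking glycosylation raises the light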
# C-LANA FP: blocks KSHV LANA C-terminal domain binding to DNA. inhibition, % at 9 µM. 340,000 compounds, 0.078% hits. MBP-C-LANA/FAM-LBS DNA binding, fluorescence polarization;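 active means highest replicate inhibition at or above 60% at 9 µM, even if other replicates fall short; inactive means all replicates below 60% inhibition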
# HDAC3 inhib: blocks human histone deacetylase 3. O15379. recombinant HDAC3, fluorogenic peptide/trypsin coupled, fluorescence. inhibition, % at 8.3 µM. 320,000 compounds, 0.15% hits; in the data active means inhibition above about 26%, passing the limit was not always enough; inconclusive means no clear call, values can overlap the other calls
# Casp6 inh: inhibitors of human caspase-6; purified caspase-6, Z-VEID-R110 cleavage fluorescence; inhibition, % at 12.5 µM; 350,000 compounds, 0.53% hits;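 active means mean inhibition across replicates at least about 35%, with every replicate also reaching that limit, limit read from the data; inconclusive means only one of the two criteria met; inactive means neither criterion met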
# NSD2 inh: inhibitors of human histone methyltransferase NSD2. inhibition, % at 12.5 µM. 310,000 compounds, 0.54% hits. NSD2 peptide methylation, AlphaScreen, 120 min; in the data active means inhibition above about 50%
# A number is an active result; n = inactive; u = inconclusive; x = no result given. Only some compounds are listed: those with a hit (about 1.1% of all), similar ones and a draw of the others.
SMILES,Keap1 Nrf2 FP,Glyco luc inh,C-LANA FP,HDAC3 inhib,Casp6 inh,NSD2 inh
CCOC(=O)c1ccc2ncc(C(=O)OCC)c(NCCN3CCOCC3)c2c1,n,n,n,n,n,n
COc1ccc(C(C(=O)NC(C)(C)C)N(C(=O)CCC(=O)Nc2cc(C)on2)c2cc(C)cc(C)c2)cc1 (stereo unspecified),n,n,n,n,n,n
NNc1ccc([N+](=O)[O-])c2[nH][nH]c(=O)c12,x,n,x,x,94,x
NCCN1CCN(CC(=O)N2c3ccccc3C(=O)Nc3cccnc32)CC1,n,n,n,n,n,x
C[C@@H]1CCCCO[C@H](CN(C)S(=O)(=O)c2ccc(Cl)cc2)[C@@H](C)CN([C@@H](C)CO)C(=O)c2cc(NC(=O)c3ccncc3)ccc2O1,x,x,x,x,n,x
COc1ccc2c(c1OC)C(=O)OC2,n,n,n,n,n,x
COc1cc(C=C2C(=O)C=CC2=O)ccc1O,x,x,x,x,79.0,x
Cc1ccc2nc(SCC(=O)Nc3ccc4sc(C)nc4c3)c(C#N)cc2c1,n,33.3,n,n,x,n
Nc1cccc(C(=O)OCC(=O)Nc2cccc3c2C(=O)c2ccccc2C3=O)c1,n,n,n,n,x,n
CC1(C)CC(=O)C(C=Nc2cccnc2/N=C/C2=C(O)CC(C)(C)CC2=O)=C(O)C1,n,n,n,n,41,n
O=C(Cc1cccs1)Nc1ccc(-c2nc3ccccc3[nH]2)cc1,n,33,n,n,x,n
CO[C@H]1CN(C)C(=O)c2ccc(NC(C)=O)cc2OC[C@H](C)N(C(=O)c2cccnc2)C[C@H]1C,x,x,x,x,n,x
C[C@](N)(Cc1ccc(O)c(O)c1)C(=O)O,n,n,n,x,87.1,x
O=c1[nH]c(Nc2ccccc2)cc2cc(Br)ccc12,n,n,n,n,99,x
Cc1cccc(S(=O)(=O)N2C[C@@H](O)COC[C@H]3O[C@@H](CC(=O)NCc4ccncn4)CC[C@@H]32)c1,x,x,x,x,n,x
COc1ccc(C(=O)n2cnc3ccccc32)cc1,n,n,n,33.2,n,n
O=C(c1ccc2c(c1)OCO2)N1CC2(C1)[C@@H](c1ccccc1)[C@@H](CO)N2C(=O)C1CCC1,x,x,x,x,n,x
Nc1ccccc1Sc1ccc(C(=O)c2ccccc2C(=O)O)cc1[N+](=O)[O-],n,n,n,n,46,n
O=C(NC1CCCCC1)N[C@H]1C=C[C@H](CC(=O)N2CCOCC2)O[C@@H]1CO,x,x,x,x,n,x
O=C(C[C@H]1C[C@H]2c3cc(NC(=O)C4CCC4)ccc3O[C@H]2[C@@H](CO)O1)NCC(F)(F)F,x,x,x,x,n,x
N#CC1=C(N)Oc2cc(O)c(Cl)cc2C1c1cccnc1 (stereo unspecified),n,n,n,n,n,n
O=C(N/N=C/c1ccoc1)c1ccccc1,n,n,n,x,n,n
COc1ccc(C(=O)n2cc(C(=O)c3cc(C)ccc3O)cn2)cc1,n,n,n,37,x,n
O=C(O)c1cccc(Nc2ccnc(Nc3cccc(C(=O)O)c3)n2)c1,n,n,n,n,35,n
CCOC(=O)CCCCC(=O)c1[nH]c(=O)[nH]c1C[n+]1ccccc1,x,x,x,n,x,x
SMILES,Keap1 Nrf2 FP,Glyco luc inh,C-LANA FP,HDAC3 inhib,Casp6 inh,NSD2 inh
Cc1ccc2c(c1)cc(CN(C(=O)N1CCOCC1)C1CCCC1)c1nnnn12,n,40,n,n,n,n
O=c1[nH]c2ccc(F)cc2[nH]c1=O,n,n,n,n,42,n
COC(=O)[C@@]12CCCCN1[C@H](c1ccc(-c3cccc(Cl)c3)c(OC)c1)[C@@H]1C(=O)N(C)C(=O)[C@@H]12,n,n,n,33,n,x
O=C1/C(=C\c2ccco2)SC(=S)N1c1ccc(O)cc1,n,n,n,n,37.7,n
COc1ccc(C2(c3ccc(OC)cc3)NC(=O)N(CC(=O)Nc3ccc(N4CCOCC4)cc3)C2=O)cc1,x,n,x,n,51,n
COc1cccc(CN2CC3(C2)CN(C(=O)C2CC2)[C@@H](CO)c2[nH]c4cc(OC)ccc4c23)c1,x,x,x,x,n,x
Cc1noc(C)c1S(=O)(=O)Nc1ccc2c(c1)C(=O)N([C@H](C)CO)C[C@@H](C)[C@H](CN(C)Cc1ccccc1)OCCCC[C@H](C)O2,x,x,x,x,n,x
COc1ccc(Cn2cnc3c(N)c(C)c(C)cc32)cc1,x,n,n,n,n,n
O=C(OCc1nnc(-c2ccccc2)o1)c1ccc([N+](=O)[O-])o1,n,n,n,n,n,n
CC(=O)C1=C(C)OC(N)=C(C#N)C1c1cc([N+](=O)[O-])ccc1Cl (stereo unspecified),n,29.5,n,n,n,n
C[C@H](CO)N1C[C@H](C)[C@@H](CN(C)C(=O)Nc2cccc3ccccc23)Oc2ccc(NC(=O)Nc3ccccc3)cc2CC1=O,x,x,x,x,n,x
C[C@@H]1CN([C@H](C)CO)C(=O)c2cc(C3=CCCC3)cnc2O[C@H]1CN(C)C(=O)CN(C)C,x,x,x,x,n,x
Cc1cc(NC2=CC(=O)C(=O)c3ccccc32)no1,n,n,n,x,48,n
Nc1cccc(Nc2nc(OC(C(F)(F)F)C(F)(F)F)nc(OC(C(F)(F)F)C(F)(F)F)n2)c1,n,n,n,49.3,x,n
CCOC(=O)CC(=O)CSc1ncnc2c1nnn2-c1ccc(F)cc1,n,n,n,61,n,n
CCC1(C)Cc2c(C#N)c(N)n(-c3ccccc3)c(=S)c2CO1 (stereo unspecified),n,n,n,n,35.6,n
Cc1ccc(N2Cc3ccccc3C2=O)cc1,n,n,n,n,n,n
O=C(Cc1ccc(NS(=O)(=O)c2ccc(F)cc2)cc1)NCc1ccccc1,n,n,n,x,x,x
Cc1ccccc1N(C)S(=O)(=O)c1nnc(NC(=O)c2ccco2)s1,n,n,n,n,69.4,n
CCCC(=O)Nc1ccc2c(c1)C(=O)N(C)[C@@H]1CC[C@@H](CC(=O)NCc3ccccc3Cl)O[C@@H]1CO2,x,x,x,x,n,x
COc1ccc(OC)c(C(C)NC(=O)C23CC4CC(CC(C4)C2)C3)c1 (stereo unspecified),n,n,109,n,n,n
O=C1CCCN1CCCNc1nc(NCc2ccccc2)nc2ccsc12,x,38,x,x,n,n
CCNC(=O)C[C@@H]1CC[C@H](NS(=O)(=O)c2ccc(F)cc2)[C@H](CO)O1,x,x,x,x,n,x
C[C@H](CO)N1C[C@H](C)[C@@H](CN(C)C(=O)Nc2ccc(C(F)(F)F)cc2)Oc2ncc(/C=C/c3ccccc3)cc2C1=O,x,x,x,x,47.7,x
CO[C@H]1CN(C)C(=O)c2ccc(NS(=O)(=O)c3ccccc3Cl)cc2OC[C@@H](C)NC[C@@H]1C,x,x,x,x,n,x
Cn1c(=O)[nH]c(=O)c2c1nc(NN)n2CCOc1ccccc1,n,61,n,n,n,n
COc1cc(OC)c(C(=O)C=Cc2ccc(OC)c(OC)c2)c(OC)c1,n,n,n,x,n,n
CN(C)CCNC(=O)c1cccc2[nH]c(-c3ccncc3)nc12,n,68.0,n,x,n,x
COc1ccc(-c2cc3c(=O)n(CC(=O)NCCCN4CCN(Cc5ccccc5)CC4)ncn3n2)cc1,n,n,n,n,40,n
CN(C)C(=O)C[C@@H]1C=C[C@H](NC(=O)c2ccc(F)cc2)[C@@H](CO)O1,x,x,x,x,n,x

# Compound activity as filed in PubChem.
